From paper PMC7862700, “An all-to-all approach to the identification of sequence-specific readers for epigenetic DNA modifications on cytosine”

Assays:
Experiment in all cases: DAPPL (digital affinity profiling via proximity ligation, sequencing); 10 mM Tris-HCl pH 7.5, 50 mM NaCl, 1 mM DTT, 4% glycerol, room temperature, 30 min; GST-TFs on glutathione beads, 16-mer random dsDNA library, 0.1% formaldehyde crosslink after washing; high values mean tight binding
FEV = target: T1, FEV (Homo sapiens, UniProt Q99581 1-238); details: protein: recombinant; tags: N-terminal GST; dsDNA, one strand shown
T1 sequence: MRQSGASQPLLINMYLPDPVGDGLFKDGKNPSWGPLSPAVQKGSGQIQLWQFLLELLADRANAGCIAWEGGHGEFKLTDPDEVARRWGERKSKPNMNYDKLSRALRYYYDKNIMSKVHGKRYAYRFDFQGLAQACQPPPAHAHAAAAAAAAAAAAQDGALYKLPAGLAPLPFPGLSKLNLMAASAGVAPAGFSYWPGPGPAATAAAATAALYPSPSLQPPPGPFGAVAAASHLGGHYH
Method in brief: (§1)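 Pools of DNA-barcoded human transcription factors, expressed in yeast as GST fusions on glutathione beads and combined with a tag-only sample, were incubated with 200 nmole of a 16-mer random double-stranded DNA library. Incubation took 30 min at room temperature in Tris/NaCl/DTT/glycerol buffer and was followed by washing, 0.1% formaldehyde crosslinking, proximity ligation (BsaI/T4 ligase, 1 h, 37 °C), PCR amplification and sequencing on an Illumina NextSeq500. Binding signal is the ratio of a hexamer's read frequency for a factor to its frequency for the tag-only sample.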

ETV5 = ETV5 (Homo sapiens, UniProt P41161 1-510); details: protein: recombinant; tags: N-terminal GST; dsDNA, one strand shown
Method in brief: as §1

HSF1 = HSF1 (Homo sapiens, UniProt Q00613 1-529); details: protein: recombinant; tags: N-terminal GST; chain copies: 3; dsDNA, one strand shown
Method in brief: as §1

SPIC = target: T2, SPIC (Homo sapiens, UniProt Q8N5J4 1-248); details: protein: recombinant; tags: N-terminal GST; dsDNA, one strand shown
T2 sequence: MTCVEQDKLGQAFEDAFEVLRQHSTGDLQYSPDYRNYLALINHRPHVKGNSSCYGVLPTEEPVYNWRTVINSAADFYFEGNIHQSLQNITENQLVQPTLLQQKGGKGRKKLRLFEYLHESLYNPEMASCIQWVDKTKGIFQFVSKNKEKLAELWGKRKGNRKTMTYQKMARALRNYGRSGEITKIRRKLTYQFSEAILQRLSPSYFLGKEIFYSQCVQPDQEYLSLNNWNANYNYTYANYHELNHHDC
Method in brief: as §1

ELF4 = ELF4 (Homo sapiens, UniProt Q99607 1-663); details: protein: recombinant; tags: N-terminal GST; dsDNA, one strand shown
Method in brief: as §1

ELK4 = target: T3, ELK4 (Homo sapiens, UniProt P28324-2 1-405); details: protein: recombinant; tags: N-terminal GST; dsDNA, one strand shown
T3 sequence: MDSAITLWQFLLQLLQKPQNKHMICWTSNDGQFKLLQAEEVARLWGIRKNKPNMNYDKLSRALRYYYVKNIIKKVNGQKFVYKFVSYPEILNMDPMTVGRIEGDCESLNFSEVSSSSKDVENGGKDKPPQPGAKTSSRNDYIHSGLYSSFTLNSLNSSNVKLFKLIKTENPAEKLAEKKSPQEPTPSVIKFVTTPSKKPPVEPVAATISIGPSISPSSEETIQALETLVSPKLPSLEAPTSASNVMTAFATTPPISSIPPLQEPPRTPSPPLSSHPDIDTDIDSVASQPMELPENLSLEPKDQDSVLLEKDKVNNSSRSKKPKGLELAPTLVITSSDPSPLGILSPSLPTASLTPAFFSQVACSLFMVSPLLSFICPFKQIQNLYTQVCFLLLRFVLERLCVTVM
Method in brief: as §1

ETV2 = target: T4, ETV2 (Homo sapiens, UniProt O00321 1-342); details: protein: recombinant; tags: N-terminal GST; dsDNA, one strand shown
T4 sequence: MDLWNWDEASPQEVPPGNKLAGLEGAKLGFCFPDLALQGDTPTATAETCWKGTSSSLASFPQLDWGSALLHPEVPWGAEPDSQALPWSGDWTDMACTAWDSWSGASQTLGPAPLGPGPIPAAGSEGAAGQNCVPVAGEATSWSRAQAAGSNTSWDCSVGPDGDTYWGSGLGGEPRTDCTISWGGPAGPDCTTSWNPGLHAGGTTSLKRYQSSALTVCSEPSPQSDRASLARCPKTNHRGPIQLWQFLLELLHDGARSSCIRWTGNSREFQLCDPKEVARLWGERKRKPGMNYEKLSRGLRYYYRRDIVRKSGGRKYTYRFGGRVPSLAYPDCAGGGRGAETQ
Method in brief: as §1

ELF3 = target: T5, ELF3 (Homo sapiens, UniProt P78545 1-371); details: protein: recombinant; tags: N-terminal GST; dsDNA, one strand shown
T5 sequence: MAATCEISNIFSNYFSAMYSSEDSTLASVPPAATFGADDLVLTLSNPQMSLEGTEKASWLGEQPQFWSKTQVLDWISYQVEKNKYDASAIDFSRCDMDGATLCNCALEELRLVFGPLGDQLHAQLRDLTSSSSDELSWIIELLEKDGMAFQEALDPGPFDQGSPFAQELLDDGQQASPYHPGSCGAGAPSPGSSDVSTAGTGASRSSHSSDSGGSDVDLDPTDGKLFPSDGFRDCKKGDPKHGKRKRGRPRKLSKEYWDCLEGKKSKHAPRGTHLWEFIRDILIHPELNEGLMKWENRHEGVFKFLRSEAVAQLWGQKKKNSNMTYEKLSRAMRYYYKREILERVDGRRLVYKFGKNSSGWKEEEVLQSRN
Method in brief: as §1

CRX = CRX (Homo sapiens, UniProt O43186 1-299); details: protein: recombinant; tags: N-terminal GST; dsDNA, one strand shown
Method in brief: as §1

ETV1 = ETV1 (Homo sapiens, UniProt P50549 1-477); details: protein: recombinant; tags: N-terminal GST; dsDNA, one strand shown
Method in brief: as §1

ERF = target: T6, ERF (Homo sapiens, UniProt P50548 1-548); details: protein: recombinant; tags: N-terminal GST; dsDNA, one strand shown
T6 sequence: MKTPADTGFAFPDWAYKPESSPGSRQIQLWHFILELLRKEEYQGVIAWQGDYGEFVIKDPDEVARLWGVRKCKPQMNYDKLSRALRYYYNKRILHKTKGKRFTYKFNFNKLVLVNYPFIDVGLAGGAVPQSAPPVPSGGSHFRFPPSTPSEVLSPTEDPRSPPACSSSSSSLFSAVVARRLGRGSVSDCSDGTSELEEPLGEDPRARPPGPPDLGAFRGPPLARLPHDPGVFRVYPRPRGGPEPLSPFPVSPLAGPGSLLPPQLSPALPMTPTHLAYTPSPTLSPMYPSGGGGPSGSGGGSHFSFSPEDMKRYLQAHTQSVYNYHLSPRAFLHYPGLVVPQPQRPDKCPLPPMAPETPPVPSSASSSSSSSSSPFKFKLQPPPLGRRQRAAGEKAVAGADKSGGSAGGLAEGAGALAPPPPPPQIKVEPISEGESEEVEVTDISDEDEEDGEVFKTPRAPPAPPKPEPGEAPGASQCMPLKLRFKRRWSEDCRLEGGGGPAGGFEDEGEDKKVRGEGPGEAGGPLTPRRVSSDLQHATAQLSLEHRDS
Method in brief: as §1

ETV3L = target: T7, ETV3L (Homo sapiens, UniProt Q6ZN32 1-361); details: protein: recombinant; tags: N-terminal GST; dsDNA, one strand shown
T7 sequence: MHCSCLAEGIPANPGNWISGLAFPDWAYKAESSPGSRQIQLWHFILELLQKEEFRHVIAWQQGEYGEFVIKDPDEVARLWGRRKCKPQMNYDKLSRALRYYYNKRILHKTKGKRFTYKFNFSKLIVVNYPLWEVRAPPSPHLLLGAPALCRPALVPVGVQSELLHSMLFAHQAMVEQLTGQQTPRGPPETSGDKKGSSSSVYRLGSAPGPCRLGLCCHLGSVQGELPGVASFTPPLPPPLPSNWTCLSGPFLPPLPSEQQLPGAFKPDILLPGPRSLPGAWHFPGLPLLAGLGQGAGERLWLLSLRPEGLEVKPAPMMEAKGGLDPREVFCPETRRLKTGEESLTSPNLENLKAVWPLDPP
Method in brief: as §1

ETS2 = target: T8, ETS2 (Homo sapiens, UniProt P15036 1-469); details: protein: recombinant; tags: N-terminal GST; dsDNA, one strand shown
T8 sequence: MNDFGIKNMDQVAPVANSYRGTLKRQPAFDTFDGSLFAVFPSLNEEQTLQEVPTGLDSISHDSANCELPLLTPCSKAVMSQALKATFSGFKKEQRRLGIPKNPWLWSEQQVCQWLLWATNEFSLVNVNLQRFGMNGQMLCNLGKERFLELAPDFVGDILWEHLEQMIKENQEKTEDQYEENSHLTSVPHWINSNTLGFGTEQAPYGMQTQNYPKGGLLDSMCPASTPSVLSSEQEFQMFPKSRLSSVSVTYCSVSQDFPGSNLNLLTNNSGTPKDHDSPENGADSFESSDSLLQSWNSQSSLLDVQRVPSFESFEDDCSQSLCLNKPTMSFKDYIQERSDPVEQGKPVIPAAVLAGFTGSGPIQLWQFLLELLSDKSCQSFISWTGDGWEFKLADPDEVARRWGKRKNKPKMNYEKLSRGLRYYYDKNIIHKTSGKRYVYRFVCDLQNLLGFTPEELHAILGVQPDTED
Method in brief: as §1

SPDEF = target: T9, SPDEF (Homo sapiens, UniProt O95238 1-335); details: protein: recombinant; tags: N-terminal GST; dsDNA, one strand shown
T9 sequence: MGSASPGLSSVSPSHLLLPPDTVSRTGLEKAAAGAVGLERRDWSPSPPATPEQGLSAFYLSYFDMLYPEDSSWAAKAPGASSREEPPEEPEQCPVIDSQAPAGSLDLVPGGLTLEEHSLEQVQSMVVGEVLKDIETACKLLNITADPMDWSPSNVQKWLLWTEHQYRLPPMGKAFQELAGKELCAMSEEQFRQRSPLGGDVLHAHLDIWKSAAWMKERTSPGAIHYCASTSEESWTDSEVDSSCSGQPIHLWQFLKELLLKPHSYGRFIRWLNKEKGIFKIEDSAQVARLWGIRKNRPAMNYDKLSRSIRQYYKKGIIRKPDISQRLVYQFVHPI
Method in brief: as §1

ETV7 = target: T10, ETV7 (Homo sapiens, UniProt Q9Y603 1-341); details: protein: recombinant; tags: N-terminal GST; dsDNA, one strand shown
T10 sequence: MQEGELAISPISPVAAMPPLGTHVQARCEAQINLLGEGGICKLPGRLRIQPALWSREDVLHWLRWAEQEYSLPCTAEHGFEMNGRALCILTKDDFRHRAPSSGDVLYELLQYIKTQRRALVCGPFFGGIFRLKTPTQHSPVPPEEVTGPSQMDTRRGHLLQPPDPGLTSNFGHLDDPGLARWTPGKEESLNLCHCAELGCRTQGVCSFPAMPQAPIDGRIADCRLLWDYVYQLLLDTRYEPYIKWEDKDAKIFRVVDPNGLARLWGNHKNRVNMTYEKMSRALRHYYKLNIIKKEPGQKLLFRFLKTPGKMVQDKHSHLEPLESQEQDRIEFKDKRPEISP
Method in brief: as §1

ELF5 = target: T11, ELF5 (Homo sapiens, UniProt Q9UKW6-2 1-255); details: protein: recombinant; tags: N-terminal GST; dsDNA, one strand shown
T11 sequence: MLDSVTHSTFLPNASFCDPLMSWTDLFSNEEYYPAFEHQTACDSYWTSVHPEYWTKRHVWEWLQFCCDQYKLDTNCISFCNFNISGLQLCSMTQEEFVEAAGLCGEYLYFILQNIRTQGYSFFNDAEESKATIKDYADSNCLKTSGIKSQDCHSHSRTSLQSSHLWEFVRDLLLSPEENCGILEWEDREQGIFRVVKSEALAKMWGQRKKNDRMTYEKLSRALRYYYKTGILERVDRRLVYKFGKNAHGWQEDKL
Method in brief: as §1

ETV3 = target: T12, ETV3 (Homo sapiens, UniProt P41162-2 1-143); details: protein: recombinant; tags: N-terminal GST; dsDNA, one strand shown
T12 sequence: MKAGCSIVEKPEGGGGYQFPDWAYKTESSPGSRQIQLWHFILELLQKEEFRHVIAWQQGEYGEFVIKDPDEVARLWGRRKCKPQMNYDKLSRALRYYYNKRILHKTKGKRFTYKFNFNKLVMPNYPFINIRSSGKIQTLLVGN
Method in brief: as §1

ETV6 = ETV6 (Homo sapiens, UniProt P41212 1-452); details: protein: recombinant; tags: N-terminal GST; dsDNA, one strand shown
Method in brief: as §1

Chain of ETV1 (P50549 whole entry): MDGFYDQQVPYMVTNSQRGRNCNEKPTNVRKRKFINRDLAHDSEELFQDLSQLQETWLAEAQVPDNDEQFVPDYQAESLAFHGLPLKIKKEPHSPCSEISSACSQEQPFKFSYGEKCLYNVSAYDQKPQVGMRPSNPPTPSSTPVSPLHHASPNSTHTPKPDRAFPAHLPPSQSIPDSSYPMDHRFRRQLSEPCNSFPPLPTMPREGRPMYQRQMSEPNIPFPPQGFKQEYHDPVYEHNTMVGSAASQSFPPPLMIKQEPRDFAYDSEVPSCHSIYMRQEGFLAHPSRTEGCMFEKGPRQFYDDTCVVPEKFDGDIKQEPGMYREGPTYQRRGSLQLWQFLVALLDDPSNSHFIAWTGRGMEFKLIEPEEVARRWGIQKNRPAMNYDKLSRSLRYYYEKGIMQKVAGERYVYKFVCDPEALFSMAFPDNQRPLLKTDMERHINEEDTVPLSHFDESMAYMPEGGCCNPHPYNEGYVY
Chain of ETV5 (P41161 whole entry): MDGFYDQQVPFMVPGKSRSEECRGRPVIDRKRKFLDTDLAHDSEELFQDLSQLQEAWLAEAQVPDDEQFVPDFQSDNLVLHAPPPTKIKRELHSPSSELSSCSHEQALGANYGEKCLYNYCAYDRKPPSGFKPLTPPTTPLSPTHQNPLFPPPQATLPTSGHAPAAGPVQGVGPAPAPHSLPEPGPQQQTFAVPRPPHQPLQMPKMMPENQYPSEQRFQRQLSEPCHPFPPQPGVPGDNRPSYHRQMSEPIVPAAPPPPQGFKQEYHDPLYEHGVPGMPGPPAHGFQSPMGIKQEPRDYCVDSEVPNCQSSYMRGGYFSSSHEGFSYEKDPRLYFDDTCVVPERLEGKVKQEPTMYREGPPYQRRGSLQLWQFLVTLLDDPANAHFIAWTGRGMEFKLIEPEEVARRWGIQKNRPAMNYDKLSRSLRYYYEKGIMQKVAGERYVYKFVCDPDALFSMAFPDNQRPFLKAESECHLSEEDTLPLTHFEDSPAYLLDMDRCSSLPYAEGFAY
Chain of CRX (O43186 whole entry): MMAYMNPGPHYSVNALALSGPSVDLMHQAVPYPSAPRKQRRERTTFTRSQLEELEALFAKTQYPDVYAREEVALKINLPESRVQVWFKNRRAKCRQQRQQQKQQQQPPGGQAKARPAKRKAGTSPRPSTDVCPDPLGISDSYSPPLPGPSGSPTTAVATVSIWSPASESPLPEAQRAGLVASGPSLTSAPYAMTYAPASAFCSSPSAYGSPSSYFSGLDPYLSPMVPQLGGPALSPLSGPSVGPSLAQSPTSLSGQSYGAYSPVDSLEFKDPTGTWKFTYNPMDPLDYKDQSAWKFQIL
Chain of ELF4 (Q99607 whole entry): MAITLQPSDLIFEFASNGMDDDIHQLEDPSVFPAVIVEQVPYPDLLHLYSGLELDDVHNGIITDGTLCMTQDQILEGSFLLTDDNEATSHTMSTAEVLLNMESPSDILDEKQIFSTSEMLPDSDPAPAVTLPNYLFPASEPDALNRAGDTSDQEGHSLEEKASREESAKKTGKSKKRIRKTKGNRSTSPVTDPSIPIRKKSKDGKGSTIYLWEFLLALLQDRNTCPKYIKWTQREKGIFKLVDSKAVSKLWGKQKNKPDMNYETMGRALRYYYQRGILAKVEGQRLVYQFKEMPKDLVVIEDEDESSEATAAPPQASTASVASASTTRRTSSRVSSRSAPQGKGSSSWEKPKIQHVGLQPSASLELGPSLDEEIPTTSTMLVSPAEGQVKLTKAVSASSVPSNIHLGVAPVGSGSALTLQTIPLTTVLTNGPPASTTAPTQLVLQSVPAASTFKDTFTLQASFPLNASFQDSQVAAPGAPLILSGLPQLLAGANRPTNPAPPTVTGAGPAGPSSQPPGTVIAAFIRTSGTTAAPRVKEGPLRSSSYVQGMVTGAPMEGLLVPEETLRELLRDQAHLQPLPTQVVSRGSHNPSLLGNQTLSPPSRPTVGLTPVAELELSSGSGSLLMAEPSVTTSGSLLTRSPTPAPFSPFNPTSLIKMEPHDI
Chain of ETV6 (P41212 whole entry): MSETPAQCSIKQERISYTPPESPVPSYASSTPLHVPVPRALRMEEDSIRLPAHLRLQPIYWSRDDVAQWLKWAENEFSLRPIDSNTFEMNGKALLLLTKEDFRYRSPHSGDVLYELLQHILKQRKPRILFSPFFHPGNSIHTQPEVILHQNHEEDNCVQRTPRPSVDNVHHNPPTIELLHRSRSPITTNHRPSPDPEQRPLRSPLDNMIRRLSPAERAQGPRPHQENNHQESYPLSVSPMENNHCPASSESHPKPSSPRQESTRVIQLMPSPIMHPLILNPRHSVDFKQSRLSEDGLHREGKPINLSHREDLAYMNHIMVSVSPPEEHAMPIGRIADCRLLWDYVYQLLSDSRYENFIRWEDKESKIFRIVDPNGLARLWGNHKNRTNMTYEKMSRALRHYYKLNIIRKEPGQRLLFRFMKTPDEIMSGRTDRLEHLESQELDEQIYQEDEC
Chain of HSF1 (Q00613 whole entry): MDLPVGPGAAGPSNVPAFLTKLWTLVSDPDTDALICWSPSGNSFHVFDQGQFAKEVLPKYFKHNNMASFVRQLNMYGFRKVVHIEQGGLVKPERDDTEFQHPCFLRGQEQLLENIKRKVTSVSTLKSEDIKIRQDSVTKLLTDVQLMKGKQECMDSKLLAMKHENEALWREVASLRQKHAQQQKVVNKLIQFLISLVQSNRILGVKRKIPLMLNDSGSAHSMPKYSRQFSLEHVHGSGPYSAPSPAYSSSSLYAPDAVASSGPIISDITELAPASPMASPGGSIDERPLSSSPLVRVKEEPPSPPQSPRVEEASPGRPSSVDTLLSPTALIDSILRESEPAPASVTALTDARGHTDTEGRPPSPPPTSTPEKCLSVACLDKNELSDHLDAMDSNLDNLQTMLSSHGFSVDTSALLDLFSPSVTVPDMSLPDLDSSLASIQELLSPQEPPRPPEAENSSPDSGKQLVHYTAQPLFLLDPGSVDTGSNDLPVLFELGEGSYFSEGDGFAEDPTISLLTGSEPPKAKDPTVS

TCGTTT
binding signal (FEV): 1.14 fold enrichment (6-mer frequency, TF over GST control)
binding signal (ETV5): 1.09 fold enrichment (6-mer frequency, TF over GST control)
binding signal (HSF1): 1.02 fold enrichment (6-mer frequency, TF over GST control)
binding signal (SPIC): 1.15 fold enrichment (6-mer frequency, TF over GST control)
binding signal (ELF4): 1.17 fold enrichment (6-mer frequency, TF over GST control)
binding signal (ELK4): 1.24 fold enrichment (6-mer frequency, TF over GST control)
binding signal (ETV2): 1.3 fold enrichment (6-mer frequency, TF over GST control)
binding signal (ELF3): 1.27 fold enrichment (6-mer frequency, TF over GST control)
binding signal (CRX): 1.08 fold enrichment (6-mer frequency, TF over GST control)
binding signal (ETV1): 1.18 fold enrichment (6-mer frequency, TF over GST control)
binding signal (ERF): 1.07 fold enrichment (6-mer frequency, TF over GST control)
binding signal (ETV3L): 1.15 fold enrichment (6-mer frequency, TF over GST control)
binding signal (ETS2): 1.28 fold enrichment (6-mer frequency, TF over GST control)
binding signal (SPDEF): 1.12 fold enrichment (6-mer frequency, TF over GST control)
binding signal (ETV7): 1.31 fold enrichment (6-mer frequency, TF over GST control)
binding signal (ELF5): 1.27 fold enrichment (6-mer frequency, TF over GST control)
binding signal (ETV3): 1.25 fold enrichment (6-mer frequency, TF over GST control)
binding signal (ETV6): 1.15 fold enrichment (6-mer frequency, TF over GST control)
